# Measurements as given in ChEMBL document CHEMBL3988442, “University of Dundee, Small-Polar-MMV Screening Library” (2021).
# In all, about 69,000 compounds went through this assay and about 1,000 (1.4%) showed an effect of 50% or more. Many of the other results were omitted from the sample, so strong results are more common in it than they were.
# System: Leishmania donovani
# Experiment: Leishmania intramacrophage assay
# Format: functional, organism-based
# Parameters: scale not given: in the data most compounds retested in dose-response had high values
compound,measurement,setting,value
CCN1CCN(C(=O)c2cc(-c3cccs3)cs2)CC1,Percent Effect,"30.3 µM, […]",-1.143%
Cc1ccc(Cl)cc1NC(=O)C1CSc2ncc(C)c(=O)n2C1 (stereo not given),Percent Effect,"30.3 µM, […]",17.12%
COc1cccc(CN(C)c2ncc(C(N)=O)cc2Cl)c1,Percent Effect,"30.3 µM, […]",-8.015%
CCc1nc(C)c(C(=O)NCCNc2ncnc3sccc23)s1,Percent Effect,"30.3 µM, […]",59.68%
CCc1ncc(C(=O)NCCNc2ncnc3sccc23)s1,Percent Effect,"30.3 µM, […]",26.76%
Cc1ncc(C(=O)NCCNc2ncnc3sccc23)s1,Percent Effect,"30.3 µM, […]",20.47%
CC1(C)CCC(C(=O)N2CCCO2)c2ccccc21 (stereo not given),Percent Effect,"30.3 µM, […]",9.47%
CN(C)S(=O)(=O)N1CCC(c2c(C(N)=O)sc3ccccc23)C1 (stereo not given),Percent Effect,"30.3 µM, […]",31.42%
NC(=O)Nc1cccc(F)c1C(=O)NC1CCCC1,Percent Effect,"30.3 µM, […]",3.755%
COc1cccc(OC)c1CNC(Cc1ccsc1)c1ccc(C)cn1 (stereo not given),Percent Effect,"30.3 µM, […]",99.68%
COc1ccc(CNC(Cc2ccsc2)c2ccc(C)cn2)c(OC)c1 (stereo not given),Percent Effect,"30.3 µM, […]",62.45%
COc1ccc(CNC(Cc2ccsc2)c2ccc(C)cn2)cc1OC.Cl (stereo not given),Percent Effect,"30.3 µM, […]",12%
COc1ccc(CNC(Cc2ccsc2)c2ncccc2C)cc1OC (stereo not given),Percent Effect,"30.3 µM, […]",25.36%
CC(C)Oc1cccc(CNC(Cc2ccsc2)c2nccs2)c1.Cl (stereo not given),Percent Effect,"30.3 µM, […]",-38.1%
Cc1cccnc1C(Cc1ccsc1)NCc1cnc(N(C)C)nc1 (stereo not given),Percent Effect,"30.3 µM, […]",17.18%
N#Cc1c2n(c3c(=O)[nH]cnc13)CCCCC2,Percent Effect,"30.3 µM, […]",19.13%
Cc1ccccc1CNCc1cc(Cl)ccc1O,Percent Effect,"30.3 µM, […]",-18.5%
Cc1ccc(C)c(NCc2nc3n(n2)CCCCC3)c1,Percent Effect,"30.3 µM, […]",-6.245%
CSc1cccc(CN(C)C(=O)c2cccc(C3CCCNC3)c2)c1 (stereo not given),Percent Effect,"30.3 µM, […]",27.95%
CSc1cccc(CN(C)C(=O)c2ccc(C3CCCNC3)cc2)c1 (stereo not given),Percent Effect,"30.3 µM, […]",52.27%
CN(Cc1ccc2c(c1)OCO2)C(=O)c1ccc(C2CCCNC2)cc1 (stereo not given),Percent Effect,"30.3 µM, […]",4.185%
CC(C)NC(=O)c1noc2c1CN(Cc1cnn(C)c1)CC2,Percent Effect,"30.3 µM, […]",0.4989%
Cc1noc(C)c1C(=O)NCc1ccc(N2CCCCCC2)nc1,Percent Effect,30 µM,36.14%
CCc1[nH]c2c(CNc3nc(C)cc(NC)n3)cc(C)cc2c1C,Percent Effect,"30.3 µM, […]",89.36%
CCc1[nH]c2c(CNc3cc(C)nc(NC)n3)cc(C)cc2c1C,Percent Effect,"30.3 µM, […]",71.01%
CCc1[nH]c2c(CNc3cncc(C(=O)OC)n3)cc(C)cc2c1C,Percent Effect,"30.3 µM, […]",-70.43%
CNc1cc(C)nc(NCc2cc(C)cc3c(C)c(C)[nH]c23)n1,Percent Effect,"30.3 µM, […]",-40.33%
CCc1[nH]c2c(CNc3nccc(N)n3)cc(C)cc2c1C,Percent Effect,"30.3 µM, […]",21.52%
CNc1nc(C)cc(NCc2cc(C)cc3c(C)c(C)[nH]c23)n1,Percent Effect,"30.3 µM, […]",35.88%
CC(C)c1ccc(S(=O)(=O)NC2CCN(CC(F)(F)F)C2)cc1 (stereo not given),Percent Effect,"30.3 µM, […]",20.88%
O=C(CC1CCCC1)N1CCCC1c1ccc(CN2CCOCC2)cn1 (stereo not given),Percent Effect,"30.3 µM, […]",7.793%
COc1ccccc1CN1C[C@@H](F)[C@@H](OCc2nc3ncccc3[nH]2)C1,Percent Effect,"30.3 µM, […]",33.82%
CCC(NC(=O)Cn1ccc(=O)n(C)c1=O)c1ccc(OC)cc1 (stereo not given),Percent Effect,"30.3 µM, […]",24.09%
CCc1ocnc1C(=O)Nc1ccc2ccn(CCN(C)C)c2c1,Percent Effect,"30.3 µM, […]",-1.774%
COCC1CC2(CCN(Cc3ccccn3)CC2)CN1c1ncccn1.O=C(O)C(F)(F)F.O=C(O)C(F)(F)F.O=C(O)C(F)(F)F (stereo not given),Percent Effect,"30.3 µM, […]",-16.53%
COCC(=O)N1CCC2(CC1)CC(COC)N(Cc1ccccn1)C2.O=C(O)C(F)(F)F (stereo not given),Percent Effect,"30.3 µM, […]",12.17%
COCC1CC2(CCN(Cc3nccs3)CC2)CN1Cc1ccccn1.O=C(O)C(F)(F)F.O=C(O)C(F)(F)F.O=C(O)C(F)(F)F (stereo not given),Percent Effect,"30.3 µM, […]",50.9%
O=C(O)C(F)(F)F.O=C1CC[C@H]2[C@H](CCN2C(=O)C2CCOCC2)N1Cc1ccncc1,Percent Effect,"30 µM, 30.03 µM",15.79%
CS(=O)(=O)c1ccc(CNC(=O)N2CCC(c3ccccc3)CC2)cc1,Percent Effect,"30 µM, 30.03 µM",-1.511%
Cc1cc(CN2C[C@@H]3CN(C(=O)c4cccn4C)CCO[C@@H]3C2)no1.O=C(O)C(F)(F)F,Percent Effect,"30.3 µM, […]",11.08%
Cn1cc(CN2C[C@@H]3CN(C(=O)c4cccn4C)CCO[C@@H]3C2)cn1,Percent Effect,"30.3 µM, […]",58.31%
Cn1cccc1C(=O)N1CCO[C@@H]2CN(Cc3ccco3)C[C@@H]2C1,Percent Effect,"30.3 µM, […]",19.73%
COCC1CN(CC2CC2)Cc2nn(CC3CC3)cc21.O=C(O)C(F)(F)F (stereo not given),Percent Effect,"30.3 µM, […]",8.658%
O=C1OCCN1CCOc1nc(-c2ccccc2Cl)no1,Percent Effect,"30 µM, 30.03 µM",4.618%
CC(C(=O)Nc1ccc(Cl)cn1)n1ccc(C(F)(F)F)n1 (stereo not given),Percent Effect,"30.3 µM, […]",46.39%
Cc1ccc(NC(=O)C(C)n2ccc(C(F)(F)F)n2)nc1 (stereo not given),Percent Effect,"30.3 µM, […]",38.05%
Cc1cnc(NC(=O)C(C)n2ccc(C(F)(F)F)n2)s1 (stereo not given),Percent Effect,"30.3 µM, […]",59.23%
Cc1cc(C(=O)N2CCCCC2C)ccc1NC(=O)N1CCOCC1 (stereo not given),Percent Effect,30 µM,22%
O=C(O)C(F)(F)F.c1cnc(N2Cc3nccn3CC(COc3cccnc3)C2)nc1 (stereo not given),Percent Effect,"30.3 µM, […]",5.012%
CN(C)c1ncc(-c2cncn2CCc2ccc3c(c2)OCCO3)cn1.Cl,Percent Effect,"30.3 µM, […]",20.21%
Cc1cccc(C2(C(=O)NCCCn3cccn3)CC2)c1,Percent Effect,"30 µM, 30.03 µM",17.4%
Cc1ccc(C(CCNCCN(C)C)C2CCOC(C)(C)C2)cc1.O=C(O)C(=O)O (stereo not given),Percent Effect,"30.3 µM, […]",99.98%
Cc1ccc(C(CCNCCCN(C)C)C2CCOC(C)(C)C2)cc1.O=C(O)C(=O)O (stereo not given),Percent Effect,"30.3 µM, […]",85.22%
Cc1ccc(C)c(C(=O)N2CCOC(CCN(C)C)C2)c1 (stereo not given),Percent Effect,"30.3 µM, […]",10.51%
CCN(CC)CCCNCC1CCOC(C)(C)C1 (stereo not given),Percent Effect,"30.3 µM, […]",15.48%
COCCn1ccc2cc(C(=O)NC3CCOC(C)(C)C3)ccc21 (stereo not given),Percent Effect,"30.3 µM, […]",4.385%
Cc1ccc(C(C(=O)NCCN2CCC(CO)CC2)N(C)C)cc1 (stereo not given),Percent Effect,"30.3 µM, […]",25.71%
CCc1noc(C(C)N2CCC(C)CC2)n1 (stereo not given),Percent Effect,30 µM,28.8%
Cn1nc(COc2cccnc2)c2c1CCN(c1cnccn1)C2.O=CO.O=CO,Percent Effect,"30 µM, 30.03 µM",-2.364%
CCCn1nc(C)c(C(=O)N(C)[C@@H]2CC[C@@H](OC)[C@@H]2O)c1C,Percent Effect,"30.3 µM, […]",19.04%
CC(C(=O)Nc1ccc(N2CCCC2)nc1)n1cccn1 (stereo not given),Percent Effect,30 µM,19.04%
Cc1noc(C)c1CCCNC(=O)C1CCN(C(C)C)CC1,Percent Effect,"30.3 µM, […]",24.48%
Cc1nc2cc(CNC(=O)C3CC(=O)N(CCN(C)C)C3)ccc2n1C (stereo not given),Percent Effect,"30.3 µM, […]",7.725%
Cc1nc2cc(CNC(=O)C3CC(=O)N(C4CCCC4)C3)ccc2n1C (stereo not given),Percent Effect,"30.3 µM, […]",2.689%
CCN1CC(C(=O)NCc2ccc3c(c2)nc(C)n3C)CCC1=O (stereo not given),Percent Effect,"30.3 µM, […]",73.45%
CC(C)c1cc(C(=O)O)nc2[nH]c(=O)[nH]c(=O)c12,Percent Effect,"30.3 µM, […]",-5.63%
CCCc1nc(CN2CCCN(Cc3nccn3C)CC2)no1,Percent Effect,30 µM,36.47%
O=C(c1ccc[nH]1)N1CCc2ccc(S(=O)(=O)N3CCOCC3)cc2C1,Percent Effect,"30.3 µM, […]",-1.46%
O=C(c1cc[nH]n1)N1CCc2ccc(S(=O)(=O)N3CCOCC3)cc2C1,Percent Effect,"30.3 µM, […]",52.38%
O=C(c1ccc[nH]1)N1CCc2cc(S(=O)(=O)N3CCOCC3)ccc2C1,Percent Effect,"30.3 µM, […]",17.1%
CN(CC1CCCO1)c1nc(-c2cccnc2)nc2c1CCNCC2 (stereo not given),Percent Effect,"30.3 µM, […]",34.58%
c1cncc(-c2nc3c(c(NCC4(c5ccncc5)CC4)n2)CCC3)c1,Percent Effect,"30.3 µM, […]",33.94%
CC(O)CNc1nc(-c2cccnc2)nc2c1CCC2 (stereo not given),Percent Effect,"30.3 µM, […]",13.01%
Cl.NC1CCc2nc(-c3cccnc3)nc(Nc3ccc(F)cc3)c2C1 (stereo not given),Percent Effect,"30.3 µM, […]",94.83%
CCc1noc(CNc2nc(-c3cccnc3)nc3c2CCNCC3)n1,Percent Effect,"30.3 µM, […]",27.11%
CNS(=O)(=O)CC(=O)NC(C)Cc1ccc(-c2ccccc2)cc1 (stereo not given),Percent Effect,"30.3 µM, […]",32.54%
CN(CCN(C)S(=O)(=O)CC1CCOCC1)c1ccccc1,Percent Effect,"30.3 µM, […]",4.21%
Fc1ccccc1NCc1nc2n(n1)CCCCC2,Percent Effect,"30.3 µM, […]",-12.91%
O=C(Nc1ccccc1)C1=CC2(CCNCC2)c2ccccc21,Percent Effect,"30 µM, 30.03 µM",52.55%
O=C(C1=CC2(CCNCC2)c2ccccc21)N1CCCC1,Percent Effect,"30 µM, 30.03 µM",-18.75%
CC(=O)N1CCC2(C=C(C(=O)NC3CC3)c3ccccc32)CC1,Percent Effect,"30.3 µM, […]",1.849%
Cc1nn(CCn2ccnc2-c2cc3n(n2)CCCNC3)c(C)c1Cl,Percent Effect,"30 µM, 30.03 µM",27.54%
COc1ccc(CN2CCCCCC2c2cccs2)c(OC)c1 (stereo not given),Percent Effect,"30.3 µM, […]",16.39%
Cc1nc(C2CCCN(C(=O)c3cc(-c4ccccc4)[nH]n3)C2)no1 (stereo not given),Percent Effect,"30.3 µM, […]",9.064%
CC(C)CCN1CC2(CCN(C(=O)C3(C)CCCCO3)CC2)OC1=O (stereo not given),Percent Effect,"30.3 µM, […]",6.725%
COc1ccc(C2=Nn3c(CCN)nnc3-c3ccccc3C2)cc1,Percent Effect,"30.3 µM, […]",89.23%
COc1ccc(C2=Nn3c(CN)nnc3-c3ccccc3C2)cc1,Percent Effect,"30.3 µM, […]",36.2%
COc1ccc(C2=Nn3c(CCCN)nnc3-c3ccccc3C2)cc1,Percent Effect,"30.3 µM, […]",30.64%
CC(=O)N1CCc2c(nc(N(C)C)nc2NCCCn2ccnc2)C1,Percent Effect,"30.3 µM, […]",-10.69%
CN(C)CCN1C[C@@H]2CN(C(=O)C3CCOC3)C[C@@H]2C1=O.O=C(O)C(F)(F)F (stereo not given in full),Percent Effect,"30.3 µM, […]",-26.31%
Cc1cc(C(=O)N2CCC3(CCC(=O)N(CC(N)=O)C3)CC2)ccc1O,Percent Effect,"30.3 µM, […]",11.98%
Cc1ccc(S(N)(=O)=O)cc1C(=O)NC1CCCN(C)C1 (stereo not given),Percent Effect,"30.3 µM, […]",17.05%
CC(=O)N1CCC(NC(=O)c2cc(S(N)(=O)=O)ccc2C)CC1,Percent Effect,"30.3 µM, […]",-1.924%
Cc1ccc(S(N)(=O)=O)cc1C(=O)NC1CCCC1,Percent Effect,"30.3 µM, […]",54.24%
CNC(=O)CN(C)C(=O)c1cc(Cl)c(Cl)n1C,Percent Effect,"30.3 µM, […]",1.638%
NC(=O)N1CCC(C(=O)NC2CCc3nccn3C2)CC1 (stereo not given),Percent Effect,"30.3 µM, […]",-91.03%
C=Cc1cccc(CN2CCCn3nc(CNS(C)(=O)=O)cc3C2)c1,Percent Effect,"30.3 µM, […]",8.14%
O=C(O)C(F)(F)F.c1cnc(N2CCO[C@H]3[C@H](OCC4CCOCC4)CC[C@@H]32)nc1,Percent Effect,"30.3 µM, […]",26.14%
Fc1cnc(N2C[C@@H](OCC3CCOCC3)[C@H]3OCCC[C@H]32)nc1.O=C(O)C(F)(F)F,Percent Effect,"30.3 µM, […]",63.79%
Fc1cnc(N2CCO[C@H]3[C@H](OCC4CCOCC4)CC[C@@H]32)nc1.O=C(O)C(F)(F)F,Percent Effect,"30.3 µM, […]",42.92%
